Measured values: ChEMBL document CHEMBL1961873, “Compounds: GSK PKIS; Assays: Nanosyn kinase panel” (2012)

How the values were obtained:
[1] = target: Protein kinase C gamma type (Homo sapiens) (UniProt P05129); settings: at 1 µM;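 note: each value is an averaged percent inhibition of the enzyme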
[2] = target: T1, Protein kinase C iota type (Homo sapiens) (UniProt P41743); settings: at 0.1 µM
T1 sequence (whole entry): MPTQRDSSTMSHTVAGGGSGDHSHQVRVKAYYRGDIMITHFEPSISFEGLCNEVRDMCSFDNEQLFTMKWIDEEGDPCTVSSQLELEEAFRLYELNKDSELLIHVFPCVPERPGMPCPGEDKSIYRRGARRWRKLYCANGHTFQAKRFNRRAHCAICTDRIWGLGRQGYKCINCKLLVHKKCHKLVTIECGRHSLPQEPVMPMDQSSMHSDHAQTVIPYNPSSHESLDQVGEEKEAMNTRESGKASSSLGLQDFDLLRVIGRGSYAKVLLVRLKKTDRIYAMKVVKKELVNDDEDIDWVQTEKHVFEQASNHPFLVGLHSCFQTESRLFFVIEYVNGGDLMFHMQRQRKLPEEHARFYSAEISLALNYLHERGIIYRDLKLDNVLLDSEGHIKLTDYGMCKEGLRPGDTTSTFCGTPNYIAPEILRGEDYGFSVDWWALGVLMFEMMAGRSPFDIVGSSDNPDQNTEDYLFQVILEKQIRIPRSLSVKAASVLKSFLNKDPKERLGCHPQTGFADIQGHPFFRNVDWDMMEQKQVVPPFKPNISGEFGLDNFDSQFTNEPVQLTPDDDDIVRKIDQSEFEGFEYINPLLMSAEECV

[3] = target: T1, Protein kinase C iota type (Homo sapiens); settings: at 1 µM
[4] = target: Protein kinase C theta type (Homo sapiens) (UniProt Q04759); settings: at 0.1 µM
[5] = target: Protein kinase C theta type (Homo sapiens) (UniProt Q04759); settings: at 1 µM
[6] = target: Protein kinase C beta type (Homo sapiens) (UniProt P05771); settings: at 0.1 µM
[7] = target: Protein kinase C beta type (Homo sapiens) (UniProt P05771); settings: at 1 µM
[8] = target: T2, Serine/threonine-protein kinase D1 (Homo sapiens) (UniProt Q15139); settings: at 0.1 µM
T2 sequence (whole entry): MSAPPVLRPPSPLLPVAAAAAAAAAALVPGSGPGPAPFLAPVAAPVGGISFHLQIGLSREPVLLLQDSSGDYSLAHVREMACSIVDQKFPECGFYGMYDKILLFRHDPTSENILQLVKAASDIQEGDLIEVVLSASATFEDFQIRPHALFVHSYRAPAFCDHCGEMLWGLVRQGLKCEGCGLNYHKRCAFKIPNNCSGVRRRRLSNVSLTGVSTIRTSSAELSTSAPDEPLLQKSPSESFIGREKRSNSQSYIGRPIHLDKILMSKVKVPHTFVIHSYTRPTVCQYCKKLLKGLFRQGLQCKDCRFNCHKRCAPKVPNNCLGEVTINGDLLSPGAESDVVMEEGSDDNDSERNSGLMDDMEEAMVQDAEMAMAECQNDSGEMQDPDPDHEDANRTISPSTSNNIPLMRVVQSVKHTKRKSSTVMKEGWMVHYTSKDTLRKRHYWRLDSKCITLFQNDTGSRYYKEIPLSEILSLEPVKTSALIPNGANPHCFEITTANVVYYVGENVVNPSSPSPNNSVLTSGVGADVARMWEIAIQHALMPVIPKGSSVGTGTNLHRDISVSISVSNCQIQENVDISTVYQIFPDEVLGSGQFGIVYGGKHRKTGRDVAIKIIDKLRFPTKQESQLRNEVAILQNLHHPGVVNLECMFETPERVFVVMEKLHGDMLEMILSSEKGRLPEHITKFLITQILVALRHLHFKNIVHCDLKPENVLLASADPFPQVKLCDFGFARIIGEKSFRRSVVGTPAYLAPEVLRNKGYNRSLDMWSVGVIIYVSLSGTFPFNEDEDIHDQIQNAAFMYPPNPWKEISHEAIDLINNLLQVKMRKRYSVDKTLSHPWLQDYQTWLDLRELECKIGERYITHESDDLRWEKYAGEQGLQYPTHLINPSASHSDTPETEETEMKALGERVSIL

[9] = target: T2, Serine/threonine-protein kinase D1 (Homo sapiens); settings: at 1 µM
[10] = target: T3, Serine/threonine-protein kinase D2 (Homo sapiens) (UniProt Q9BZL6); settings: at 0.1 µM
T3 sequence (whole entry): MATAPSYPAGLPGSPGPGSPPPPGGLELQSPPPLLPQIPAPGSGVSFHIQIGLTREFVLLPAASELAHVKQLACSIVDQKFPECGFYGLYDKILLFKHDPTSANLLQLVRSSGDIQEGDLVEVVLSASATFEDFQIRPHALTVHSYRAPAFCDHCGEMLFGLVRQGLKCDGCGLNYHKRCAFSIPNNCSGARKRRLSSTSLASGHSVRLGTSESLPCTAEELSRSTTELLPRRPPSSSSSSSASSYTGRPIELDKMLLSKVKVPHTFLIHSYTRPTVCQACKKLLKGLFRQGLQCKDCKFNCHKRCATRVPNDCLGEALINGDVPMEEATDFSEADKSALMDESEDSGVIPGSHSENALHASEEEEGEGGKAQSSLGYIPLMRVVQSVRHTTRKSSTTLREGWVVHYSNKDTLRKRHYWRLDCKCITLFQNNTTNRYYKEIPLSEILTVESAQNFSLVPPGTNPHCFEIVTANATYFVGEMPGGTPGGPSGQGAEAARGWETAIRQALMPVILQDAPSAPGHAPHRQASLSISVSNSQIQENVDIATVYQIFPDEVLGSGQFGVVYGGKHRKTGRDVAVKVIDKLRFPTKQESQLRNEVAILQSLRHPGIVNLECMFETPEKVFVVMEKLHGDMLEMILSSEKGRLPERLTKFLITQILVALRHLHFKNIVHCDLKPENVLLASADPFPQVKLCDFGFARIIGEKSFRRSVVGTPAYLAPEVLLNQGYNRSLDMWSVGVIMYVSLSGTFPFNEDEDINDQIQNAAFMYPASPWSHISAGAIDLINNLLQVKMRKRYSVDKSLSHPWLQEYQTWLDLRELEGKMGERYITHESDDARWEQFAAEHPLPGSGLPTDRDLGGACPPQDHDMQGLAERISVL

[11] = target: T3, Serine/threonine-protein kinase D2 (Homo sapiens); settings: at 1 µM
[12] = target: T4, Serine/threonine-protein kinase D3 (Homo sapiens) (UniProt O94806); settings: at 0.1 µM
T4 sequence (whole entry): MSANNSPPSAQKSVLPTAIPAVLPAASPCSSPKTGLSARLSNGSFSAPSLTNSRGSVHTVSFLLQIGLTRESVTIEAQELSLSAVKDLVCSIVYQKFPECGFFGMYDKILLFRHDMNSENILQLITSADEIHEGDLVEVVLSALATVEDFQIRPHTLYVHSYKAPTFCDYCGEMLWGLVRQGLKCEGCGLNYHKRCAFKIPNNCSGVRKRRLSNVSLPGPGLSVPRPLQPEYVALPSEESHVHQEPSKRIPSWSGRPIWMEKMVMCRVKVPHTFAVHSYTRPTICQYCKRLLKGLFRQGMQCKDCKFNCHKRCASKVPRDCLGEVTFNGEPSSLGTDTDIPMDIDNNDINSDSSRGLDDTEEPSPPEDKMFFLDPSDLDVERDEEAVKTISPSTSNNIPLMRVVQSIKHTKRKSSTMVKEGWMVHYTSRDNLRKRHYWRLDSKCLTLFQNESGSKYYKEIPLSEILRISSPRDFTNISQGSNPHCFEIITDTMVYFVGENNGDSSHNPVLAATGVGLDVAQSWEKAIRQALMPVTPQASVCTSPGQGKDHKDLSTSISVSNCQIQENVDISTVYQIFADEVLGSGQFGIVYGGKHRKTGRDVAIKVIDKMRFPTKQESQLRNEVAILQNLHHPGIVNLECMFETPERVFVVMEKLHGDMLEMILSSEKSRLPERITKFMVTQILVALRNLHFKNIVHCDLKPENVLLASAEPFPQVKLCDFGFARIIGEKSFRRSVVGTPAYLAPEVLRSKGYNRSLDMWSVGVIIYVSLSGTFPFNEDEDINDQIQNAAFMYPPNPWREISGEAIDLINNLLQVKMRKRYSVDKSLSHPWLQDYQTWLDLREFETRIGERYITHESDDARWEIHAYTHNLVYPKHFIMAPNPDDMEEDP

[13] = target: T4, Serine/threonine-protein kinase D3 (Homo sapiens); settings: at 1 µM
[14] = target: T5, cGMP-dependent protein kinase 1 (Homo sapiens) (UniProt Q13976); settings: at 0.1 µM
T5 sequence (whole entry): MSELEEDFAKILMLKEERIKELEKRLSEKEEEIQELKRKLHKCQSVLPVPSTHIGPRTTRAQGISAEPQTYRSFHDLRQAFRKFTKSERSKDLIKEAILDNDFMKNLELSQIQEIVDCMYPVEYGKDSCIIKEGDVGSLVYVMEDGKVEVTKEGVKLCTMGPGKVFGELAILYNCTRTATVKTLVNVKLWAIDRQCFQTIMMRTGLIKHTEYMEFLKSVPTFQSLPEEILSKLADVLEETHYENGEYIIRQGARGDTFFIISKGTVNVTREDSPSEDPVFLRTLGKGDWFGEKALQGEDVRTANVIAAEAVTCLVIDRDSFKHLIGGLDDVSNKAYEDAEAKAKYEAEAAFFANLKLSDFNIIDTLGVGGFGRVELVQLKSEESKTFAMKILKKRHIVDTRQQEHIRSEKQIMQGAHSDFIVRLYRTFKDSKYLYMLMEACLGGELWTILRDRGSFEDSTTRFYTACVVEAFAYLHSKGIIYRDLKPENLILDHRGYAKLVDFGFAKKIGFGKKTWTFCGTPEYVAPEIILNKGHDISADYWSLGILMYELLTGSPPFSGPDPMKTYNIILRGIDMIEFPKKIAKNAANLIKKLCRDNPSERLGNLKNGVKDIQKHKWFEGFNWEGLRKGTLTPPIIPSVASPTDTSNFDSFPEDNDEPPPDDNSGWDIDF

[15] = target: T5, cGMP-dependent protein kinase 1 (Homo sapiens); settings: at 1 µM
[16] = target: T6, cGMP-dependent protein kinase 2 (Homo sapiens) (UniProt Q13237); settings: at 0.1 µM
T6 sequence (whole entry): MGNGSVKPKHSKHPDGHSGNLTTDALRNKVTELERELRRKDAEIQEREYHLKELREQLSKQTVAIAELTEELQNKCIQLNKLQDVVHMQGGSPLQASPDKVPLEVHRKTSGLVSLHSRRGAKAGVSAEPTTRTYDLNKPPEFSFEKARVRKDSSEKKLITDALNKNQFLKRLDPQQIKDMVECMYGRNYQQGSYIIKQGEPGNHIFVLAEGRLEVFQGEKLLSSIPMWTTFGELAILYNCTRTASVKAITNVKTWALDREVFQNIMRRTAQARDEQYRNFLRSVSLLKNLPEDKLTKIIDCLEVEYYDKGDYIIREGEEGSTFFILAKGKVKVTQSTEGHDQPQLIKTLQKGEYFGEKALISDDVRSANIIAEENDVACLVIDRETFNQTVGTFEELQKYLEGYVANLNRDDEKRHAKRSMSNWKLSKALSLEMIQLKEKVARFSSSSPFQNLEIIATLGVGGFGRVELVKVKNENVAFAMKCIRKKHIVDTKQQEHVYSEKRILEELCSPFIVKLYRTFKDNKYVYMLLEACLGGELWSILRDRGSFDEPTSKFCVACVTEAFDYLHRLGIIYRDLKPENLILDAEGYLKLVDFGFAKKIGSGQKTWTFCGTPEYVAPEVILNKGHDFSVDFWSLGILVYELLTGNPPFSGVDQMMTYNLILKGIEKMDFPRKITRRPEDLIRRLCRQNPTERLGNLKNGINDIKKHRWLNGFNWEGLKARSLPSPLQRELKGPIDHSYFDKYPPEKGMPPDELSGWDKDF

[17] = target: T6, cGMP-dependent protein kinase 2 (Homo sapiens); settings: at 1 µM
[18] = target: T7, cAMP-dependent protein kinase catalytic subunit PRKX (Homo sapiens) (UniProt P51817); settings: at 0.1 µM
T7 sequence (whole entry): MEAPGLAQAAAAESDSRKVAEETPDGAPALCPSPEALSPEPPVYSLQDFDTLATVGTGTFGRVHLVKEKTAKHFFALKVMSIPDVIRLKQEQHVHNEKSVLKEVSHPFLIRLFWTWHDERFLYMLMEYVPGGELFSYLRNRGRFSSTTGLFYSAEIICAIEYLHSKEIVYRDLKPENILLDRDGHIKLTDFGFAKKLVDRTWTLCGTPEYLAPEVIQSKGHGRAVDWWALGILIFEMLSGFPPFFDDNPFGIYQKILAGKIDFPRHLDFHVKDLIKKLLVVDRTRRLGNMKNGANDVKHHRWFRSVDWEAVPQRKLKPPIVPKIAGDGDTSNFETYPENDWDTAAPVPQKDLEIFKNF

[19] = target: T7, cAMP-dependent protein kinase catalytic subunit PRKX (Homo sapiens); settings: at 1 µM
[20] = target: Rho-associated protein kinase 1 (Homo sapiens) (UniProt Q13464); settings: at 0.1 µM;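 note: values are mean percent inhibition of ROCK1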
Chain of Rho-associated protein kinase 1 (Homo sapiens) (Q13464 2-1354 limits assumed): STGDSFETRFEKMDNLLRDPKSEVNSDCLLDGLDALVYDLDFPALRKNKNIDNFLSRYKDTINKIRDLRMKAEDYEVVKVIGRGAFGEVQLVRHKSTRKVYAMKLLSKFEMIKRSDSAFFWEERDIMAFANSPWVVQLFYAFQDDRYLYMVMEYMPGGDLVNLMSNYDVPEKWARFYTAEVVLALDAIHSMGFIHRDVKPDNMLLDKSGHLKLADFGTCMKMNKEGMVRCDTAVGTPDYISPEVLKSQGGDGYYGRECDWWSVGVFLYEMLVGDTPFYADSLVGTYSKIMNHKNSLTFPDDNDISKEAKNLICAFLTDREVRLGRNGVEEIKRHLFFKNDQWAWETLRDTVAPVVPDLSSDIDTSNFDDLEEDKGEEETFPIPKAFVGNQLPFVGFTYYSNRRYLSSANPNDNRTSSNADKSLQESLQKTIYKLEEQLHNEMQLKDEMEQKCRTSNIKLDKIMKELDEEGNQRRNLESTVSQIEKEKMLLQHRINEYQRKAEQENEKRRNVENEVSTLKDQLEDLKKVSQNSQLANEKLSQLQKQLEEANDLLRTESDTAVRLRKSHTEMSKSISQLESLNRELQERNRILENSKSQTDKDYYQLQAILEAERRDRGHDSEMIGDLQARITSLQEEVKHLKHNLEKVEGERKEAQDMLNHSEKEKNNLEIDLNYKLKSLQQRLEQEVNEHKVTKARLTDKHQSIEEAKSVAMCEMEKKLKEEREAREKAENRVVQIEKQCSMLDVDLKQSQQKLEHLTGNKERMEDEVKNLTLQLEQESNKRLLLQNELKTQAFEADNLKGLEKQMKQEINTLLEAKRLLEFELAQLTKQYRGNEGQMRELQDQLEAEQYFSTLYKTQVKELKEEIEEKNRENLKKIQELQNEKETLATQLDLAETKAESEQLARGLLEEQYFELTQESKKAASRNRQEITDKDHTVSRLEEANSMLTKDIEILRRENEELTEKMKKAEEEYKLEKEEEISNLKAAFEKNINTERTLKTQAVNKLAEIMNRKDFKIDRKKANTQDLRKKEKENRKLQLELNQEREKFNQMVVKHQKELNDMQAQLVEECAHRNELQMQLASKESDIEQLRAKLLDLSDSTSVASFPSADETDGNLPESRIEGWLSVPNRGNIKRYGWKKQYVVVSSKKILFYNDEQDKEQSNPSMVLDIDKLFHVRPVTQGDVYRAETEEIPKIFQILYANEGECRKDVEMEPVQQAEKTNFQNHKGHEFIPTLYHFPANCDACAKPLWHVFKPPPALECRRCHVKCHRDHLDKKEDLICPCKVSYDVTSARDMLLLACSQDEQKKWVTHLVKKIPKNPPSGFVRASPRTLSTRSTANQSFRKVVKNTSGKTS

Chain of Protein kinase C theta type (Homo sapiens) (Q04759 whole entry, looked up): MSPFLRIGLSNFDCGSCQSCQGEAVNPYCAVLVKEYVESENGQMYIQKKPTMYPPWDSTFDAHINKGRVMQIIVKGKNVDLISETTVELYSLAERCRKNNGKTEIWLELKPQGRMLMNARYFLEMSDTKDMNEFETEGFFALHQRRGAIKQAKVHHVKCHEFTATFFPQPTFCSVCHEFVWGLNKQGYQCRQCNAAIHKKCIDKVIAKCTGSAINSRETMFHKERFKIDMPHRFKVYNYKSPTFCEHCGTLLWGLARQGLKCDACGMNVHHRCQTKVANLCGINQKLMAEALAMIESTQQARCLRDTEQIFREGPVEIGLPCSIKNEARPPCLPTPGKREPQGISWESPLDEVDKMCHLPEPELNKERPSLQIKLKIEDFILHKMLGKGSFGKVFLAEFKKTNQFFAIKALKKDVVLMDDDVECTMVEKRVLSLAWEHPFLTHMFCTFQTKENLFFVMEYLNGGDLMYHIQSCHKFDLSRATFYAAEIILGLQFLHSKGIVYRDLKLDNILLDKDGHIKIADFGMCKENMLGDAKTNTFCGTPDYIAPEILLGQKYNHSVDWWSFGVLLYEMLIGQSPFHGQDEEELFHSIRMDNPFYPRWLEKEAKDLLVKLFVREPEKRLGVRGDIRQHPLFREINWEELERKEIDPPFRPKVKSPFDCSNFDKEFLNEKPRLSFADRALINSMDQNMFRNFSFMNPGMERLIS
Chain of Protein kinase C beta type (Homo sapiens) (P05771 2-671 limits assumed): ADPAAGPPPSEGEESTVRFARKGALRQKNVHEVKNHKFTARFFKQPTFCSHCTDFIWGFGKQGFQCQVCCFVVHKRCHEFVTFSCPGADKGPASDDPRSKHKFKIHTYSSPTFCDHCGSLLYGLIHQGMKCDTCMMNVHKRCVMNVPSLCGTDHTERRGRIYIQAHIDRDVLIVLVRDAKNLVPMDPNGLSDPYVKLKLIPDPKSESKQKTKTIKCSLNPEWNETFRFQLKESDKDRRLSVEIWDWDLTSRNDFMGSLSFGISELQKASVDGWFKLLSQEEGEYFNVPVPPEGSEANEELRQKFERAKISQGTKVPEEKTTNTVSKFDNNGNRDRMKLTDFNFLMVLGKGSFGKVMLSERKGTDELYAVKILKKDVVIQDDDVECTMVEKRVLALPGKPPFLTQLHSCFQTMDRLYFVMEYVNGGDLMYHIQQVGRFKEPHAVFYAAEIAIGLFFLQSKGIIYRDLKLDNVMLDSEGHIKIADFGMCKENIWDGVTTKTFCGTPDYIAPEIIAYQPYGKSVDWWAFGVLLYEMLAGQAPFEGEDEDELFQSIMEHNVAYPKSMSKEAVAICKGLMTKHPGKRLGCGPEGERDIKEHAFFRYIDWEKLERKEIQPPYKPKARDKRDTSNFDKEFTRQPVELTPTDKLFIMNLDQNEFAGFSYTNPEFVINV

Row | SMILES | inhibition [1] | inhibition [2] | inhibition [3] | inhibition [4] | inhibition [5] | inhibition [6] | inhibition [7] | inhibition [8] | inhibition [9] | inhibition [10] | inhibition [11] | inhibition [12] | inhibition [13] | inhibition [14] | inhibition [15] | inhibition [16] | inhibition [17] | inhibition [18] | inhibition [19] | inhibition [20]
1 | Fc1ccc(-c2ncn(C3CCNCC3)c2-c2ccnc(Oc3ccc(F)c(F)c3)n2)cc1 | 4.25% | 1.82% | 1.79% | 2.61% | 2.43% | 0.97% | 3.85% | 2% | 7.05% | 1.25% | 3.98% | 1.09% | 5.58% | 2.42% | 0.89% | 0.9% | 4.44% | 1.98% | 2.55% | 1.38%
2 | NC(=O)c1cc(-c2ccc(F)cc2)cc(-c2ccncc2)c1N | 5.15% | 0.73% | 0.87% | 1.84% | 3.65% | 1.46% | 1.35% | 4.65% | 3.31% | 3.51% | 4.06% | 3.88% | 2.86% | 1.49% | 5.83% | 1.73% | 2.74% | 1.1% | 3.07% | -0.55%
3 | COc1cccc(-n2cnc3c(N/N=C/c4ccncc4)ncnc32)c1 | 3.14% | 0.58% | -0.97% | 0.62% | 4.42% | 2.34% | 2.1% | -2.1% | -5.45% | -4.34% | -5.5% | -3.34% | -4.97% | 0.67% | 3.77% | 3.29% | 4.98% | 1.92% | 5.16% | 0.59%
